According to the supplement of paper PMC7156485:
± gives the standard deviation of the averaged measurements.

Legend:
Conditions in all cases: concentration: 10 µM; 24 h
HCC1569 [1] = assay: cell number relative to DMSO (% of DMSO); higher = more cells (less growth inhibition / toxicity)
Outline: (§1)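 Six fields per well were imaged at ×10 after the cells were fixed in 3.7% formaldehyde and stained with a rabbit anti-H1.0 antibody, an AlexaFluor 647 secondary and DAPI. The HCC1569 and TDF cells had been plated at 800 per well in 384-well plates (RPMI, 10% FBS) and treated in triplicate with compounds at 10 µM for 24 h at 37 °C. The values are the median of replicates of H1.0 nuclear intensity or cell number, as percent of the plate control. Smoothing for positional effects was applied to HCC1569 data.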

TDF [2] = assay: as above
Outline: as §1

TDF [3] = assay: H1.0 immunofluorescence intensity relative to DMSO (% of DMSO); higher = stronger H1.0 induction, active = 120 or more
Outline: as §1

HCC1569 [4] = assay: H1.0 immunofluorescence intensity relative to DMSO (% of DMSO); higher = stronger H1.0 induction, active = 140 or more
Outline: as §1
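Throughout, for H1.0 immunofluorescence intensity relative to DMSO: TDF is a line of transformed human dermal fibroblasts of mesenchymal origin.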
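Throughout, for cell number relative to DMSO: TDF denotes transformed human dermal fibroblasts of mesenchymal origin.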

SMILES | cell number (HCC1569 [1]) | cell number (TDF [2]) | H1.0 immunofluorescence intensity (TDF [3]) | H1.0 immunofluorescence intensity (HCC1569 [4])
Nc1ncnc2n[nH]c(Nc3ccc(F)cc3)c12 [MNK1 Inhibitor] | 91.2 | 110 | 88.8 (inactive) | 140 (inactive)
O=C(C=Cc1ccc(O)cc1)c1ccc(O)cc1O [Isoliquiritigenin] | 96.3 | 99.6 | 89.2 (inactive) | 100 (inactive)
C[N+](C)(C)CCC(=O)c1cccc2ccccc12.[I-] [2-(alpha-Naphthoyl)ethyltrimethylammonium iodide] | 92.7 | 81.5 | 101 (inactive) | 91.6 (inactive)
CC1COc2c(N3CCN(C)CC3)c(F)cc3c(=O)c(C(=O)O)cn1c23 (centres undefined) [Levofloxacin] | 103 | 100 | 98.5 (inactive) | 101 (inactive)
COc1ccc(-c2coc3cc(O)cc(O)c3c2=O)cc1 [Biochanin A] | 106 | 97.4 | 93.9 (inactive) | 90.6 (inactive)
CC=C(C)C(=O)OC1CC(C)=CC(=O)C2(C)CCC(O)(C(C)C)C12 (centres undefined) [Lapidin] | 104 | 102 | 95.4 (inactive) | 93.9 (inactive)
Cc1c(-c2cnccn2)ssc1=S [Oltipraz] | 105 | 101 | 97.9 (inactive) | 114 (inactive)
Cc1ccc(C(=O)COC(=O)c2cccc(NC(=O)c3ccc([N+](=O)[O-])cc3[N+](=O)[O-])c2)cc1 | 76.5 | 67.7 | 110 (inactive) | 152 (active)
O=C(O)CCCCCCCC(=O)O [Azelaic acid] | 102 | 101 | 98.2 (inactive) | 89.8 (inactive)
O=C1CSc2ccccc2N1Cc1cccc(C(F)(F)F)c1 [4-[3-(trifluoromethyl)benzyl]-2H-1,4-benzothiazin-3(4H)-one] | 102 | 106 | 96.3 (inactive) | 105 (inactive)
CCCCCC(O)C=CC=CC=CC(O)CC=CCCCC(=O)O [8(S),15(S)-DIHETE all trans] | 103 | 96.5 | 92.4 (inactive) | 101 (inactive)
Cl.Oc1ccc(C2CNCCc3c2cc(O)c(O)c3Cl)cc1 (centres undefined) [Fenoldopam.HCl] | 97.6 | 97.8 | 97 (inactive) | 121 (inactive)
CC(=O)C1CCC2C3CCC4=CC(=O)CCC4(C)C3CCC12C (centres undefined) [Progesterone] | 101.3 ± 0.57 | 99.1 ± 7.3 | 95.9 (inactive) | 102 (inactive)
Nc1ncnc2c1cnn2-c1ccccc1 | 103 | 110 | 91.4 (inactive) | 104 (inactive)
COc1cc2oc(=O)ccc2cc1O [Isoscopoletine] | 105 | 92.4 | 102 (inactive) | 89.1 (inactive)
NC(=O)NO [Hydroxyurea] | 103 | 108 | 93.9 (inactive) | 91.8 (inactive)
N#CC(=C1Nc2ccccc2S1)c1ccnc(NCCc2cccnc2)n1 [JNK Inhibitor V] | 73.6 | 87.4 | 108 (inactive) | 123 (inactive)
Cc1onc(-c2ccccc2)c1C(=O)NC1C(=O)N2C1SC(C)(C)C2C(=O)[O-] (centres undefined) [Oxacillin] | 99.8 | 105 | 91.4 (inactive) | 111 (inactive)
CNCCC(Oc1ccccc1OC)c1ccccc1.Cl (centres undefined) [Nisoxetine hydrochloride] | 98.6 | 111 | 99.4 (inactive) | 101 (inactive)
COc1cccc2c1C(=O)c1c(O)c3c(c(O)c1C2=O)CC(O)(C(C)=O)CC3OC1CC(N)C(O)C(C)O1 (centres undefined) [Daunorubicin] | 53.3 ± 2.3 | 8.2 ± 1.4 | 134 (active) | 1730 (active)
Cl.NOCC(=O)O.NOCC(=O)O [O-(Carboxymethyl)hydroxylamine hemihydrochloride] | 107 | 97.9 | 99.1 (inactive) | 105 (inactive)
CCCc1nc2c(C)cc(-c3nc4ccccc4n3C)cc2n1Cc1ccc(-c2ccccc2C(=O)O)cc1 [Telmisartan] | 99.7 | 97.5 | 101 (inactive) | 97.2 (inactive)
CNC(=C[N+](=O)[O-])NCCSCc1ccc(CN(C)C)o1.Cl [Ranitidine.HCl] | 110 | 106 | 95.3 (inactive) | 103 (inactive)
CCC(=C(c1ccccc1)c1ccc(OCCN(C)C)cc1)c1ccccc1 [Tamoxifen] | 103 | 99.1 | 97.7 (inactive) | 114 (inactive)
Cc1nnc(SCC2=C(C(=O)[O-])N3C(=O)C(NC(=O)Cn4cnnn4)C3SC2)s1.[Na+] (centres undefined) [Cefazolin sodium] | 101 | 116 | 87.2 (inactive) | 89.5 (inactive)
COc1cc(CC(=O)O)ccc1O [4-Hydroxy-3-methoxyphenylacetic acid] | 105 | 106 | 102 (inactive) | 97 (inactive)
